The results in this text go back to the supplement of paper PMC4022240.

Experiment in all cases: peptide microarray binding signal (635 nm), min-max normalized on array (fraction of array maximum); higher = stronger binding
Assay [1] has as its target T1, HaloTag-ATRX ADD domain (163-292).
T1 chain: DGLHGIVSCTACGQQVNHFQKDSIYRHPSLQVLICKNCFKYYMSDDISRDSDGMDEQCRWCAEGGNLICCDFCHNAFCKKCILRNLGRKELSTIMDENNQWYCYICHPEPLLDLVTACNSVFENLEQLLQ
The method in brief: (§1)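 Binding signal is the mean intensity of triplicate spots, min-max scaled within each library. Histone 13-mer peptide–cellulose conjugates were spotted in triplicate on nitrocellulose with a Cy3 tracer and blocked overnight at 4°C. Probing lasted 1 h at 4°C, either with biotin-labelled HaloTag reader fusions (10 nM to 1 μM) and streptavidin-Alexa Fluor 647 or with rabbit histone antibodies (1:10,000 to 1:2,000) and anti-rabbit Alexa 647. An Axon GenePix 4000B read signal at 635 nm and misprints at 532 nm.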

In assay [2] the target is HaloTag-ING2 PHD (mouse Ing2 200-280). The method in brief:
as §1

The target in assay [3] is anti-H3K4me3 antibody ab8580. The method in brief:
as §1

Assay [4] deals with anti-H3K9me3 antibody ab8898. The method in brief: as §1
[5] abbreviates: peptide region: H3 112-124, peptide modifications: H3K115me3 H3R116me1, binder concentration: 1:2,000 dilution.
Setting [6] is: peptide region: H3 112-124, peptide modifications: H3K115me3 H3R116me1, binder concentration: 1:10,000 dilution.
The mark [7] stands for this setting: peptide region: H3 112-124, peptide modifications: H3K115me3 H3R116cit, binder concentration: 1:2,000 dilution.
Setting [8] is: peptide region: H3 112-124, peptide modifications: H3K115me3 H3R116cit, binder concentration: 1:10,000 dilution.
The mark [9] stands for this setting: peptide region: H4 1-13, peptide modifications: H4K5ac H4K8ac, binder concentration: 1:2,000 dilution.
Setting [10] is: peptide region: H4 1-13, peptide modifications: H4K5ac H4K8ac, binder concentration: 1:10,000 dilution.
Setting [11] is: peptide region: H4 1-13, peptide modifications: H4K5ac H4K8ac H4K12ac, binder concentration: 1:2,000 dilution.
Where [12] appears, read: peptide region: H4 1-13, peptide modifications: H4K5ac H4K8ac H4K12ac, binder concentration: 1:10,000 dilution.
The mark [13] stands for this setting: peptide region: H3 112-124, peptide modifications: H3R116me2a, binder concentration: 1:2,000 dilution.
Where [14] appears, read: peptide region: H3 112-124, peptide modifications: H3R116me2a, binder concentration: 1:10,000 dilution.

± gives the standard deviation.

In the case of IHAKRVTIMPKDI [H3 112-124 I H A Kme3 Rme V T I M P K D I], the “peptide microarray binding signal” value came out at 0.0052 ± 0.00018 in assay [1] (peptide region: H3 112-124, peptide modifications: H3K115me3 H3R116me1, binder concentration: 50 nM); 0.00929 ± 0.00049 in assay [1] (peptide region: H3 112-124, peptide modifications: H3K115me3 H3R116me1, binder concentration: 500 nM); 0.0491 ± 0.0085 in assay [2] (peptide region: H3 112-124, peptide modifications: H3K115me3 H3R116me1, binder concentration: 10 nM); 0.07016 ± 0.00021 in assay [2] (peptide region: H3 112-124, peptide modifications: H3K115me3 H3R116me1, binder concentration: 100 nM); 0.0275 ± 0.0037 in assay [3] (setting [5]); 0.0305 ± 0.0067 in assay [3] (setting [6]). The entries for the “peptide microarray binding signal” value in assay [4] (setting [5]) and in assay [4] (setting [6]) were 0.0215 ± 0.0033 and 0.0113 ± 0.0013, respectively.

With IHAKRVTIMPKDI [H3 112-124 I H A Kme3 Rcit V T I M P K D I], the “peptide microarray binding signal” value in assay [1] (peptide region: H3 112-124, peptide modifications: H3K115me3 H3R116cit, binder concentration: 50 nM) came to 0.00821 ± 0.00022; in assay [1] (peptide region: H3 112-124, peptide modifications: H3K115me3 H3R116cit, binder concentration: 500 nM), 0.0148 ± 0.00063; in assay [2] (peptide region: H3 112-124, peptide modifications: H3K115me3 H3R116cit, binder concentration: 10 nM), 0.0661 ± 0.012; in assay [2] (peptide region: H3 112-124, peptide modifications: H3K115me3 H3R116cit, binder concentration: 100 nM), 0.0923 ± 0.011; in assay [3] (setting [7]) it was 0.0677 ± 0.0083; in assay [3] (setting [8]), 0.058 ± 0.0049. The “peptide microarray binding signal” value came out at 0.0746 ± 0.0023 in assay [4] (setting [7]) and 0.0265 ± 0.00085 in assay [4] (setting [8]).

On to SGRGKGGKGLGKG [H4 1-13 S G R G Kac G G Kac G L G K G], for which the “peptide microarray binding signal” value worked out at 0.00737 ± 0.00034 in assay [1] (peptide region: H4 1-13, peptide modifications: H4K5ac H4K8ac, binder concentration: 50 nM); 0.0151 ± 0.00043 in assay [1] (peptide region: H4 1-13, peptide modifications: H4K5ac H4K8ac, binder concentration: 500 nM); 0.00746 ± 6.7e-05 in assay [2] (peptide region: H4 1-13, peptide modifications: H4K5ac H4K8ac, binder concentration: 10 nM); 0.0206 ± 0.0023 in assay [2] (peptide region: H4 1-13, peptide modifications: H4K5ac H4K8ac, binder concentration: 100 nM); 0.00177 ± 8.8e-05 in assay [3] (setting [9]); 0.00285 ± 8.8e-05 in assay [3] (setting [10]). In addition, the “peptide microarray binding signal” value in assay [4] (setting [9]) was 0.00068 ± 7.5e-05; in assay [4] (setting [10]) it was 0.00156 ± 5.5e-05.

Consider SGRGKGGKGLGKG [H4 1-13 S G R G Kac G G Kac G L G Kac G], for which the “peptide microarray binding signal” value in assay [1] (peptide region: H4 1-13, peptide modifications: H4K5ac H4K8ac H4K12ac, binder concentration: 50 nM) worked out at 0.00417 ± 0.00038; in assay [1] (peptide region: H4 1-13, peptide modifications: H4K5ac H4K8ac H4K12ac, binder concentration: 500 nM), 0.00538 ± 0.00043; in assay [2] (peptide region: H4 1-13, peptide modifications: H4K5ac H4K8ac H4K12ac, binder concentration: 10 nM) it was 0.00418 ± 0.00011; in assay [2] (peptide region: H4 1-13, peptide modifications: H4K5ac H4K8ac H4K12ac, binder concentration: 100 nM) it was 0.00645 ± 0.00041; in assay [3] (setting [11]), 0.00128 ± 0.00011; in assay [3] (setting [12]) it was 0.001541 ± 1.5e-05. In addition, the “peptide microarray binding signal” value in assay [4] (setting [11]) stood at 0.000695 ± 4.8e-05; in assay [4] (setting [12]), 0.001441 ± 1.4e-05.

As for IHAKRVTIMPKDI [H3 112-124 I H A K Rme2a V T I M P K D I], the “peptide microarray binding signal” value was found to be 0.00257 ± 3e-05 in assay [1] (peptide region: H3 112-124, peptide modifications: H3R116me2a, binder concentration: 50 nM); 0.00719 ± 0.00024 in assay [1] (peptide region: H3 112-124, peptide modifications: H3R116me2a, binder concentration: 500 nM); 0.00322 ± 3.5e-05 in assay [2] (peptide region: H3 112-124, peptide modifications: H3R116me2a, binder concentration: 10 nM); 0.007583 ± 5.2e-05 in assay [2] (peptide region: H3 112-124, peptide modifications: H3R116me2a, binder concentration: 100 nM); 0.000396 ± 1.8e-05 in assay [3] (setting [13]); 0.000514 ± 1.1e-05 in assay [3] (setting [14]). Besides, the figures for the “peptide microarray binding signal” value in assay [4] (setting [13]) and in assay [4] (setting [14]) were 0.00154 ± 0.0003 and 0.00098, respectively.
